Our source for the growth values is PubChem BioAssay (NCI).

Among the test systems are NCI-H23 lung; NCI-H226 lung; NCI-H322M lung; HOP-62 NSCLC; HOP-92 NSCLC; NCI-H522 lung; A549/ATCC NSCLC; 786-0 renal; COLO 205 colon; NCI-H460 lung.
Common to all, as to experiment: NCI-60 one-dose screen, 48 h (100 = growth as untreated, 0 = no growth, -100 = all killed)
Common to all, as to settings: 10 µM unless noted

The structures appear in SMILES notation. This is part of a sample that, as a whole, favours compounds with a hit. Of some 83,000 tested, about 20% had one in any assay.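 Percent growth is the endpoint: 0 to 100 indicates growth inhibition (40 means 60% inhibition), 0 means no net growth, and negative values indicate cell death.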 Values without a mark were called inactive. Activity calls are given as the source filed them. The calls were made as follows: active = growth percent below 10; inactive = the rest.

For `C#CCCCNCCNc1ccnc2cc(Cl)ccc12`, the growth is 72.7% with NCI-H23 lung; 70.7% with NCI-H226 lung; 92% in the assay on NCI-H322M lung; 79.1% with HOP-62 NSCLC; 53.4% with HOP-92 NSCLC; 41.1% in the assay with NCI-H522 lung. Moreover, the growth in the assay with A549/ATCC NSCLC is 84.3%; in the assay with 786-0 renal it was 58.8%; with COLO 205 colon it was 10.7%.
Consider `COc1ccc(-c2nc3ccccc3n2CC(=O)N=Nc2c(O)[nH]c3ccc(OC)cc23)cc1`, for which the growth with NCI-H23 lung is 89.7%; in the assay on NCI-H226 lung, -18.8% (active); with NCI-H322M lung it was 89.4%; in the assay on HOP-62 NSCLC it was 67.4%; in the assay with HOP-92 NSCLC, -7.89% (active); with NCI-H522 lung, 47.8%. The results for the growth in the assay with A549/ATCC NSCLC, in the assay on 786-0 renal and with COLO 205 colon were 37%, 42.4% and 36%, respectively.
Regarding `COc1ccc(/C=C/c2nc3ccccc3n3c(-c4cccc([N+](=O)[O-])c4)nnc23)cc1`, the growth is -78.1% (active) in the assay on NCI-H23 lung; -14.8% (active) in the assay on NCI-H226 lung; 41% in the assay on NCI-H322M lung; 25.4% in the assay with HOP-62 NSCLC; -48.7% (active) in the assay with HOP-92 NSCLC; -72.7% (active) in the assay on NCI-H522 lung. Also, the growth in the assay with A549/ATCC NSCLC is -4.88% (active); with 786-0 renal, -74.9% (active); with COLO 205 colon it was -70% (active).
Consider `COc1ccc2[nH]cc(-c3cc4nc(-c5cn(C)c6ncccc56)cc(N)n4n3)c2c1`, for which the growth with NCI-H23 lung was 13.9%; with NCI-H226 lung, 92.6%; in the assay on NCI-H322M lung, 37.1%; with HOP-62 NSCLC it was 19.8%; in the assay on HOP-92 NSCLC it was -45.7% (active); in the assay with NCI-H522 lung it was -58.7% (active). The growth in the assay with A549/ATCC NSCLC is -25.9% (active); in the assay on 786-0 renal it was -90.3% (active); with COLO 205 colon it was -49.9% (active).
Regarding `COc1cccc(-c2ccc(/C=N/NC(=O)c3[nH]c4ccc(Br)cc4c3-c3ccccc3)s2)c1`, the growth was -41.9% (active) in the assay with NCI-H23 lung; -1.63% (active) in the assay on NCI-H226 lung; 49.1% with NCI-H322M lung; 14.6% in the assay with HOP-62 NSCLC; 43.1% in the assay with HOP-92 NSCLC; -65.4% (active) in the assay on NCI-H522 lung. The growth is 10.7% in the assay with A549/ATCC NSCLC, -12.2% (active) in the assay on 786-0 renal and -28.7% (active) in the assay on COLO 205 colon.
In the case of `COc1ccc(-c2nc3ccc(-c4nnc(SCc5ccccc5)o4)cc3[nH]2)cc1OC`, the growth with NCI-H23 lung was 38.8%; in the assay with NCI-H226 lung it was -26.7% (active); in the assay with NCI-H322M lung, 46.7%; in the assay with HOP-62 NSCLC, -29.8% (active); with HOP-92 NSCLC, -3.75% (active); in the assay with NCI-H522 lung, 51.9%. In addition, the growth with A549/ATCC NSCLC was 9.7% (active); in the assay on 786-0 renal, -33.5% (active); with COLO 205 colon, 74.2%.
Turning to `Cn1cc(-c2cc(N)n3nc(-c4c[nH]c5ccccc45)cc3n2)c2ccccc21`, the growth with NCI-H23 lung was -73.4% (active); in the assay with NCI-H226 lung it was -38.6% (active); in the assay with NCI-H322M lung, -80% (active); in the assay with HOP-62 NSCLC it was -85.4% (active); in the assay with NCI-H460 lung, -66.6% (active); with HOP-92 NSCLC it was -59.5% (active). The growth is -85.1% (active) with NCI-H522 lung, -75.2% (active) with A549/ATCC NSCLC, -81.6% (active) in the assay with 786-0 renal and -88.6% (active) with COLO 205 colon.
`COc1cc(/C=C/C(=O)c2ccc(S(=O)(=O)NCCNc3nc(N(C)C)nc(N4CCOCC4)n3)cc2)cc(OC)c1OC`: the growth was 3.66% (active) in the assay with NCI-H23 lung; 11.5% in the assay with NCI-H226 lung; 57.2% with NCI-H322M lung; -19.1% (active) with HOP-62 NSCLC; 50.1% in the assay with HOP-92 NSCLC; -100% (active) with NCI-H522 lung. The results for the growth in the assay on A549/ATCC NSCLC, in the assay with 786-0 renal and with COLO 205 colon were 26.5%, -65.1% (active) and 28.3%, respectively.
Take `CCc1ccccc1NC(=O)N/C(N)=N/c1nc2ccccc2s1`: the growth was -2.24% (active) with NCI-H23 lung; 22.5% in the assay with NCI-H226 lung; 28.3% in the assay with NCI-H322M lung; -14.9% (active) in the assay with HOP-62 NSCLC; -15.2% (active) with HOP-92 NSCLC; -53.5% (active) in the assay with NCI-H522 lung. Also, the figures for the growth with A549/ATCC NSCLC, in the assay on 786-0 renal and in the assay on COLO 205 colon were 9.65% (active), -4.92% (active) and -84.1% (active), respectively.
With `CC[C@]12C=CCN3CC[C@]4(C(=C(C(=O)OC)C1)Nc1cc(OC)c([C@@H]5[C@H]6O[C@H]6[C@@]6(CC)CC(C(=O)OC)=C7Nc8cc(OC)ccc8[C@@]78CCN5[C@@H]68)cc14)[C@@H]32`, the growth was 41.8% in the assay with NCI-H23 lung; 72.3% in the assay on NCI-H226 lung; 86.2% in the assay on NCI-H322M lung; 74.1% with HOP-62 NSCLC; 62.1% in the assay on HOP-92 NSCLC; 64.8% with NCI-H522 lung. Besides, the growth is 70.1% in the assay with A549/ATCC NSCLC, 44.6% in the assay with 786-0 renal and 57.7% in the assay on COLO 205 colon.
`CC(C)C[C@H](NC(=O)CNC(=O)C[C@H]1O[C@@H]2OC3(C)CC[C@H]4[C@H](C)CC[C@@H]([C@H]1C)[C@@]24O3)B(O)O`: the growth in the assay with NCI-H23 lung was -37.1% (active); in the assay on NCI-H226 lung, -36.2% (active); in the assay on NCI-H322M lung, 54.4%; with HOP-62 NSCLC it was -3.39% (active); in the assay on HOP-92 NSCLC it was -18.8% (active); in the assay on NCI-H522 lung it was -74.3% (active). In addition, the values for the growth in the assay with A549/ATCC NSCLC, in the assay on 786-0 renal and with COLO 205 colon were 27.9%, 16% and 29.5%, respectively.
In the case of `O=C(CSc1nc2ccccc2c(=O)[nH]1)NNC(=O)c1ccccc1Cl`, the growth in the assay on NCI-H23 lung is 104%; with NCI-H226 lung, 111%; in the assay on NCI-H322M lung, 116%; in the assay on HOP-62 NSCLC, 115%; with HOP-92 NSCLC it was 100%; with NCI-H522 lung, 104%. Also, the growth with A549/ATCC NSCLC is 92.3%; in the assay on 786-0 renal, 97.1%; in the assay on COLO 205 colon, 124%.
With `FC(F)(F)c1cc2c(Cl)ncnc2n1CCN1CCCCC1`, the growth in the assay on NCI-H23 lung is 34.8%; in the assay on NCI-H226 lung, 97.8%; with NCI-H322M lung, 64.2%; in the assay on HOP-62 NSCLC, 76.3%; in the assay with HOP-92 NSCLC, 94.3%; in the assay on NCI-H522 lung it was -80.1% (active). Further, the figures for the growth in the assay with A549/ATCC NSCLC, in the assay with 786-0 renal and with COLO 205 colon were 95.5%, 92.5% and 75.2%, respectively.
For `CC1=C(C(=O)Nc2ccccc2)C(c2cccc(Cl)c2Cl)n2c(nc3ccccc32)N1` (configuration not stated), the growth in the assay with NCI-H23 lung was 61.3%; with NCI-H226 lung, 70.5%; with NCI-H322M lung it was 60.3%; in the assay with HOP-62 NSCLC, 88.6%; with HOP-92 NSCLC, 40.6%; in the assay on NCI-H522 lung, 25.3%. Moreover, the growth was 33.2% in the assay on A549/ATCC NSCLC, 53.4% with 786-0 renal and 63.9% in the assay on COLO 205 colon.
